SMILES strings stand for the structures. Active and inactive are the calls of the source. Rule for the calls: active = hit-call score of the fitted dose curve at least 0.9, where 1 is the maximum; inactive = score below 0.9.

Test [1] can be described thus: ATG_CRE_CIS: Attagene CIS-FACTORIAL HepG2 Assay for human cAMP Responsive Element (CRE) binding protein 3 (AID 2282926). Particulars: HepG2 CRE cis-reporter, Attagene multiplexed mRNA; actives raise or lower the signal. In a few lines: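 HepG2 cells transiently transfected with cis-element-driven multiple reporter transcription units; CRE reporter mRNA measured 24 h after dosing by RT-PCR, 6-FAM labelling, HpaI digestion and capillary electrophoresis. Bidirectional fit versus DMSO baseline.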

Test [2] addresses CCAAT/enhancer-binding protein beta (Homo sapiens) (UniProt P17676). The test is described as follows: ATG_C_EBP_CIS: Attagene CIS-FACTORIAL HepG2 Assay for human CCAAT/Enhancer Binding Protein (C/EBP) beta (AID 2282927). Particulars: HepG2 Attagene cis-factorial transcription factor reporter; actives raise or lower the signal. In a few lines:
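Changes in reporter mRNA, rather than exogenous chimeric receptor activity, reflect native C/EBP signalling in transfected HepG2 cells dosed for 24 h; transcripts are detected by RT-PCR and capillary electrophoresis.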

The nature of test [3]: ATG_CMV_CIS: Attagene CIS-FACTORIAL HepG2 Assay for human CMV (Internal Marker) (AID 2282928).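 Note: endpoint acts as a background internal control marker rather than a target.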 Particulars: HepG2 CMV promoter reporter, transcription factor profiling; actives raise or lower the signal. In a few lines:
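Cell system: HepG2, transiently transfected multiple reporter units under cis promoters. Exposure: 24 h. Detection: RT-PCR, FAM labeling, HpaI digestion, capillary electrophoresis. Analysis: bidirectional, DMSO baseline.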

Test [4] is described as follows: ATG_AP_1_CIS: Attagene CIS-FACTORIAL HepG2 Assay for human Activator Protein 1 (AP-1) (AID 2282931). Particulars: HepG2 Attagene cis-factorial AP-1 reporter mRNA; actives raise or lower the signal. In a few lines: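 Multiplexed HepG2 reporter assay, 24 h dosing. mRNA induction detected by RT-PCR plus capillary electrophoresis. Activity fitted in both directions against DMSO.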

Test [5] can be described thus: ATG_AP_2_CIS: Attagene CIS-FACTORIAL HepG2 Assay for human Activator Protein 2 (AP-2) (AID 2282932). Particulars: HepG2 AP-2 cis-reporter, Attagene transcription factor profiling; actives raise or lower the signal. In a few lines:
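Step one: transient transfection of HepG2 with reporter transcription units. Step two: 24 h chemical exposure. Step three: RNA extraction, RT-PCR, labelled fragment analysis by capillary electrophoresis; DMSO serves as baseline.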

Test [6] is described as follows: ATG_BRE_CIS: Attagene CIS-FACTORIAL HepG2 Assay for human Bone Morphogenetic Protein (BMP) Response Element (BRE) (AID 2282933). Particulars: HepG2 BMP response element reporter, Attagene transcription factor profiling; actives raise or lower the signal. In a few lines:
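Endogenous transcription factor activity read in transiently transfected HepG2 cells after 24 h chemical exposure. Bidirectional curve fitting against DMSO; readout is reporter transcript level by RT-PCR with capillary electrophoresis of labelled products.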

Test [7] concerns the target Transcription factor E2F1 (Homo sapiens) (UniProt Q01094). Put plainly: ATG_E2F_CIS: Attagene CIS-FACTORIAL HepG2 Assay for human E2F Transcription Factor 1 (AID 2282935). Particulars: HepG2 Attagene cis-reporter, E2F reporter RNA transcripts; actives raise or lower the signal. In a few lines: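 Total RNA from 24 h-treated, reporter-transfected HepG2 cells undergoes DNase I treatment, oligo(dT) reverse transcription, PCR and 6-FAM primer extension before capillary electrophoresis.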

Test [8] in a line: ATG_E_Box_CIS: Attagene CIS-FACTORIAL HepG2 Assay for human Enhancer Box (E-box) (AID 2282936). Particulars: HepG2 E-box cis-reporter transcription, actives raise or lower the signal. In a few lines:
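DMSO served as negative control and baseline for bidirectional fitting. Human hepatoma HepG2 cells, transiently transfected with cis-reporter constructs, were dosed 24 h; reporter mRNA read by RT-PCR and capillary electrophoresis.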

A short description of test [9]: ATG_M_61_CIS: Attagene CIS-FACTORIAL HepG2 Assay for M61 Transcription Factor (Internal Marker) (AID 2282937). Particulars: HepG2 Attagene CIS-FACTORIAL M61 internal marker reporter; actives raise or lower the signal. In a few lines: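 Endogenous transcription factor activity in HepG2 is read through transiently transfected cis-element reporter units. After 24 h dosing, RNA undergoes reverse transcription, PCR and primer extension with 6-FAM before capillary electrophoresis; DMSO-referenced bidirectional fit.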

Test [10] is described as follows: ATG_EGR_CIS: Attagene CIS-FACTORIAL HepG2 Assay for human Early Growth Response 1 (EGR1) (AID 2282938). Particulars: HepG2 Attagene CIS-FACTORIAL EGR reporter mRNA; actives raise or lower the signal. In a few lines:
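Activity is taken as induction or loss of reporter mRNA versus DMSO, fitted bidirectionally. Transcripts from cis-regulated reporter units in transiently transfected HepG2 were measured after 24 h by RT-PCR with capillary electrophoresis.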

Test [11] is described as follows: ATG_M_19_CIS: Attagene CIS-FACTORIAL HepG2 Assay for M19 Transcription Factor (Internal Marker) (AID 2282939). Particulars: HepG2 Attagene CIS-FACTORIAL M19 internal marker reporter; actives raise or lower the signal. In a few lines:
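Internal marker readout, fitted in both directions against DMSO, from HepG2 cells carrying transfected cis-element reporter constructs; RT-PCR and capillary electrophoresis of reporter mRNA after 24 h exposure.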

Test [12] can be described thus: ATG_GATA_CIS: Attagene CIS-FACTORIAL HepG2 Assay for human GATA Binding Protein (AID 2282944). Particulars: HepG2 GATA cis-element reporter, Attagene multiplex mRNA; actives raise or lower the signal. In a few lines:
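Reporter transcripts from a GATA cis-regulated unit, among multiplexed reporters in transfected HepG2 cells, were measured by RT-PCR with capillary electrophoresis after 24 h dosing. Induction or loss scored relative to DMSO.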

Test [13] can be described thus: ATG_GLI_CIS: Attagene CIS-FACTORIAL HepG2 Assay for human Zinc Finger Protein GLI1 (AID 2282945). Particulars: HepG2, Attagene cis-factorial reporter mRNA, GLI element; actives raise or lower the signal. In a few lines: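 Bidirectional curve fits relative to DMSO, using reporter mRNA levels from RT-PCR plus capillary electrophoresis. Cells were HepG2 transiently carrying cis-regulated reporter constructs, harvested 24 h after dosing.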

The nature of test [14]: ATG_ISRE_CIS: Attagene CIS-FACTORIAL HepG2 Assay for human Interferon Regulatory Factor 1 (IRF1) binding to an Interferon-Stimulated Response Element (ISRE) (AID 2282948). Particulars: HepG2 ISRE cis-reporter (Attagene), mRNA transcription readout; actives raise or lower the signal. In a few lines: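 Quantitation relies on labelled RT-PCR fragments separated by capillary electrophoresis. Human HepG2 cells bearing cis-promoter reporter constructs were treated 24 h; DMSO served as baseline for bidirectional fitting.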

The nature of test [15]: ATG_M_32_CIS: Attagene CIS-FACTORIAL HepG2 Assay for M32 Transcription Factor (Internal Marker) (AID 2282949).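 Note: background control marker of the multiplexed CIS panel rather than a real target.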 Particulars: HepG2 Attagene cis-factorial M32 reporter, mRNA; actives raise or lower the signal. In a few lines:
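Following 24 h chemical exposure of HepG2 cells transiently expressing cis-promoter reporter constructs, reporter transcript levels were determined by RT-PCR with fluorescent labelling and capillary electrophoresis, then fitted bidirectionally against DMSO.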

Test [16] in a line: ATG_MRE_CIS: Attagene CIS-FACTORIAL HepG2 Assay for human Metal Responsive Element (MRE) (AID 2282954). Particulars: HepG2 MRE cis-reporter transcription, Attagene multiplex; actives raise or lower the signal. In a few lines:
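After a 24 h chemical exposure, transiently transfected HepG2 cells yield RNA whose reporter sequences are amplified, FAM-labelled and sized by capillary electrophoresis. Curves are fitted bidirectionally relative to DMSO.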

For test [17], the target named is Paired box protein Pax-6 (Homo sapiens) (UniProt P26367). Put plainly: ATG_Pax6_CIS: Attagene CIS-FACTORIAL HepG2 Assay for human Paired Box 6 (PAX6) (AID 2282956). Particulars: HepG2 CIS-FACTORIAL PAX6 reporter transcription, RNA readout; actives raise or lower the signal. In a few lines:
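After twenty-four hours of chemical exposure, transfected HepG2 cells are harvested for RNA. Cis-promoter reporter transcripts are amplified, fluorescently labelled and sized by capillary electrophoresis, with gain and loss of signal scored against DMSO.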

Test [18] is described as follows: ATG_PXRE_CIS: Attagene CIS-FACTORIAL HepG2 Assay for human Pregnane X Receptor Element (PXRE) (AID 2282957). Particulars: HepG2 Attagene CIS-FACTORIAL PXRE reporter, mRNA; actives raise or lower the signal. In a few lines: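 HepG2 cells transiently transfected with cis-element-driven multiplexed reporter units; after 24 h chemical exposure, reporter mRNA measured by RT-PCR, 6-FAM labelling, HpaI digestion and capillary electrophoresis. Bidirectional fitting relative to DMSO.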

Test [19] concerns the target Transcription factor Sp1 (Homo sapiens) (UniProt P08047). Put plainly: ATG_Sp1_CIS: Attagene CIS-FACTORIAL HepG2 Assay for human Specificity Protein 1 (Sp1) (AID 2282961). Particulars: HepG2 Sp1 cis-reporter transcription, actives raise or lower the signal. In a few lines:
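Cells: HepG2, transiently transfected with cis-regulated multiplexed reporters. Exposure: 24 h. Detection: reporter transcripts amplified, fluorescently labeled, restriction-digested and sized by capillary electrophoresis. Analysis: bidirectional fit relative to DMSO.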

Test [20] deals with Signal transducer and activator of transcription 3 (Homo sapiens) (UniProt P40763). Put plainly: ATG_STAT3_CIS: Attagene CIS-FACTORIAL HepG2 Assay for human Signal Transducer and Activator of Transcription 3 (STAT3) (AID 2282963). Particulars: HepG2, Attagene cis-factorial STAT3 reporter transcription; actives raise or lower the signal. In a few lines: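 After a 24 h compound incubation, total RNA from MRTU-transfected HepG2 cells was converted to cDNA and reporter sequences PCR-amplified, labelled and profiled by capillary electrophoresis. Gain and loss of signal were referenced to DMSO.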
Signal transducer and activator of transcription 3 (Homo sapiens), sequence (P40763 whole entry, looked up): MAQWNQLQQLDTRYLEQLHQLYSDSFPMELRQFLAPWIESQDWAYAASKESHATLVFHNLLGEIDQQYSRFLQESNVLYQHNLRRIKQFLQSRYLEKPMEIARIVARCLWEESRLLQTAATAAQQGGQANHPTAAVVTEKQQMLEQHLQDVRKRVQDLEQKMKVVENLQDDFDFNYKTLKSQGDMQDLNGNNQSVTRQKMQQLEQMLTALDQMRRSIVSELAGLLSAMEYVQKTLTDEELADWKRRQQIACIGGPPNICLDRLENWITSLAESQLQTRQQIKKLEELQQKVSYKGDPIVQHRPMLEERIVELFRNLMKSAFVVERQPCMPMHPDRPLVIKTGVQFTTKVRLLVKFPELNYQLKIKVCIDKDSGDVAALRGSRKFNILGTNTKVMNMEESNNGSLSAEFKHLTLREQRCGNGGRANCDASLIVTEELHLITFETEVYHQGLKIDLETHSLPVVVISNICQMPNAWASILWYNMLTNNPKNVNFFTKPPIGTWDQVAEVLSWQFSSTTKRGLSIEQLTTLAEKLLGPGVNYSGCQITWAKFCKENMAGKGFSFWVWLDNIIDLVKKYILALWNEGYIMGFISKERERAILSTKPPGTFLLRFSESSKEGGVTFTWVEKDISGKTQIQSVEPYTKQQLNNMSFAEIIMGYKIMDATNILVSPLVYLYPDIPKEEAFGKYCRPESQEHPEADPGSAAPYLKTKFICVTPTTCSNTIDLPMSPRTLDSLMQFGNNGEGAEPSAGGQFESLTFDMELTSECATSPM

Paired box protein Pax-6 (Homo sapiens), sequence (P26367 whole entry, looked up): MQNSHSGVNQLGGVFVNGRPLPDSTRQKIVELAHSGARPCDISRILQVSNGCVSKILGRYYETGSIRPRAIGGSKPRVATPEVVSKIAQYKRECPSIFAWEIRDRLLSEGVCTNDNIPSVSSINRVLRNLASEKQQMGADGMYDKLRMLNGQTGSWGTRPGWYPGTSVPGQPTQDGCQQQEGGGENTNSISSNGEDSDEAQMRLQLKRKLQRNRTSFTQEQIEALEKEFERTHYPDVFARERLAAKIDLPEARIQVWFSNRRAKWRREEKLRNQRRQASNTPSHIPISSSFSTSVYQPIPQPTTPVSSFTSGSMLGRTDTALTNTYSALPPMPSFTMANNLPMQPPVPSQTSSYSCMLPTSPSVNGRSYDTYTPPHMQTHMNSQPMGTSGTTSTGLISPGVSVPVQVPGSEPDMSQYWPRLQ
Transcription factor Sp1 (Homo sapiens), sequence (P08047 whole entry, looked up): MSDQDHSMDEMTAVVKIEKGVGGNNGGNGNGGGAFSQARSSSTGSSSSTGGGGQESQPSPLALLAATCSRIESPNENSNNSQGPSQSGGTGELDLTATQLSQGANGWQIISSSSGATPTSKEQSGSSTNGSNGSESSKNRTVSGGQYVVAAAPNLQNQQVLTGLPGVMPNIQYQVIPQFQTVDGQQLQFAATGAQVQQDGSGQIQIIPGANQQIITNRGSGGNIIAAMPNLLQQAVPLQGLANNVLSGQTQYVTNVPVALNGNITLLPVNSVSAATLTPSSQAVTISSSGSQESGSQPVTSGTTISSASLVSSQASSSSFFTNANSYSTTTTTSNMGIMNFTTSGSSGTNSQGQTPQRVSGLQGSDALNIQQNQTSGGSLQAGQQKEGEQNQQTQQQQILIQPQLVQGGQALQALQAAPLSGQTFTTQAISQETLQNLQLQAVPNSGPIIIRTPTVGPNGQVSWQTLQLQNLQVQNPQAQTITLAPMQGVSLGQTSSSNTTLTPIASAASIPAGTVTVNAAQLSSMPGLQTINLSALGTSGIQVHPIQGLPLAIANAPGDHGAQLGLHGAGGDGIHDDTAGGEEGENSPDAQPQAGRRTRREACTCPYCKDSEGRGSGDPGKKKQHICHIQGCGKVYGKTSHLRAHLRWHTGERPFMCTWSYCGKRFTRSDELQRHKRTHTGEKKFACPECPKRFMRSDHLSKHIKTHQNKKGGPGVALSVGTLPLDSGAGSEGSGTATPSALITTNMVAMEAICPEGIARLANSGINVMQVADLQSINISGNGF
CCAAT/enhancer-binding protein beta (Homo sapiens), sequence (P17676 whole entry, looked up): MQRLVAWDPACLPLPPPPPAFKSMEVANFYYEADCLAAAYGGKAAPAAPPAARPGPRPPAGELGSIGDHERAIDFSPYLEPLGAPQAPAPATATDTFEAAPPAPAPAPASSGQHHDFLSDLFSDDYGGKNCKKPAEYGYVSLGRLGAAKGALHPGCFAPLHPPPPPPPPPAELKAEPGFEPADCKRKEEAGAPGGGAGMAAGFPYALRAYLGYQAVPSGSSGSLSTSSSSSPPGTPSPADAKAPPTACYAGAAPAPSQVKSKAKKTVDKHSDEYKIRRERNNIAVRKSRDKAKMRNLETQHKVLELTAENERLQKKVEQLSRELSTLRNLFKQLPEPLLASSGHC
Transcription factor E2F1 (Homo sapiens), sequence (Q01094 whole entry, looked up): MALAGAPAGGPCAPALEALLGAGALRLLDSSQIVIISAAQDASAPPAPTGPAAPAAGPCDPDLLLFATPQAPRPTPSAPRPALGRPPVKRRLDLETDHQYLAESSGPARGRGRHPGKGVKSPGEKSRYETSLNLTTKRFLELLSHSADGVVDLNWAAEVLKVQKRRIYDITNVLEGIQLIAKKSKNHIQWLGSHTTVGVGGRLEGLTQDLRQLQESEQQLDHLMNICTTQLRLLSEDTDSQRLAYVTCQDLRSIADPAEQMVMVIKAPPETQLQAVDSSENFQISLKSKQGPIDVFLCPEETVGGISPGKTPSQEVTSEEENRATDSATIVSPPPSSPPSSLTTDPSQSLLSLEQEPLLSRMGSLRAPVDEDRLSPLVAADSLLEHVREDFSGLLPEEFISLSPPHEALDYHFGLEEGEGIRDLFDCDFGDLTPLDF

Broadly, the AC50 is the concentration giving half of the maximal activity seen. With `COC(=O)[C@]1(C)CCC[C@@]2(C)[C@H]1CC=C1C=C(C(C)C)CC[C@@H]12`, the outcome in test [1], in test [2], in test [5], in [7], in [8] and in [9] was inactive. Further, the outcome in test [10], in test [11], in [13], in test [14], in [15] and in test [17] was inactive. In addition, the molecule was classed as inactive in test [19] and in test [20]. Further, the AC50 is 100 µM (active) in [3]; 62.4 µM (active) in [4]; 100 µM (active) in test [6]; 173 µM (active) in test [12]; 66.1 µM (active) in test [16]; 3.48 µM (active) in test [18].
On to `NCc1ccccc1`, for which the molecule was classed as inactive in test [1], in test [2], in test [3], in test [4], in test [5] and in test [6]. The molecule was classed as inactive in [7], in [8], in test [9], in [10], in test [11] and in [12]. Besides, the molecule was called inactive in test [13], in test [14], in [15], in [16], in test [17] and in test [18]. For the same molecule, the result in [19] and in test [20] was inactive.
For the molecule `CC(C)CC(=O)CC(C)CC(C)C` (stereo not given), the molecule was called inactive in test [1], in test [2], in test [3], in test [4], in [5] and in [6]. Also, the outcome in [7], in [8], in test [9], in test [10], in test [11] and in [12] was inactive. Moreover, the molecule was classed as inactive in [13], in test [14], in [15], in test [16], in test [17] and in test [19]. Besides, in [20], the call was inactive. For the same molecule, the AC50 in test [18] was 29.3 µM (active).
For `CN(C)N=Nc1ccccc1`, the call in test [1], in test [2], in test [3], in test [4], in test [5] and in test [6] was inactive. Further, the call in test [7], in test [8], in test [9], in test [10], in test [11] and in test [12] was inactive. For the same molecule, the result in test [13], in [14], in test [15], in test [16], in test [17] and in test [19] was inactive. For the same molecule, in test [20], the molecule was called inactive. The AC50 in [18] was 48.3 µM (active).
`CCCCCCCCCC/C=C/C1CC(=O)OC1=O` (stereo not given): the molecule was called inactive in test [1], in test [2], in [3], in [4], in test [5] and in test [6]. The molecule was called inactive in test [7], in test [8], in test [9], in test [10], in [11] and in test [12]. Also, the outcome in [13], in [14], in [15], in [16], in test [17] and in test [18] was inactive. Further, the outcome in [19] and in [20] was inactive.
As for `CN(C)Cc1cc(C(C)(C)C)c(O)c(C(C)(C)C)c1`, the result in test [1], in test [2], in test [3], in test [4], in test [5] and in test [6] was inactive. Besides, the call in [7], in test [8], in test [9], in test [10], in test [11] and in test [12] was inactive. Besides, the call in test [13], in test [14], in [15], in [16], in test [17] and in test [19] was inactive. Also, the result in test [20] was inactive. Moreover, in test [18], the AC50 was 3.41 µM (active).
For the molecule `CCCCC(CC)COC(=O)CS` (stereo not given), the outcome in [1], in [2], in test [3], in test [4], in [5] and in test [6] was inactive. For the same molecule, the call in test [7], in test [8], in test [9], in test [10], in test [11] and in test [12] was inactive. The outcome in test [13], in test [14], in test [15], in test [16], in [17] and in test [19] was inactive. Moreover, the outcome in test [20] was inactive. Moreover, the AC50 in test [18] was 13.1 µM (active).

(Values after PubChem BioAssay (EPA / NIEHS).)
